Most compounds without a hit are left out; they make up all but 27% or so of the library.
CYP2C9 act – CYP2C9 (human) activation; P11712; recombinant CYP2C9, luciferin-H conversion, luminescence; hits give high values; factor 1 = untreated enzyme, 0 = blocked; activation factor at 5 µM; hit rate 1.4% among 96,000;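 active means activation factor of 2 or more for CYP2C9 at a 5 µM dose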;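 further: 0 = sulfaphenazole-blocked wells and 1 = vehicle-only wells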
Cav32 inh – blocks human Cav3.2 T-type calcium channel. AID 449739. O95180. B-score at 10 µM. Cav3.2-expressing cells, Fluo-4 calcium fluorescence FDSS; hits give low values. hit rate 4% among 100,000;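 active means single-dose well whose peak fluorescence ratio is a statistical outlier from its plate by either plate-standardised score or position-corrected B-score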
CYP2C9 inh – human CYP2C9 inhibition. CYP2C9 Supersomes, luciferin-H conversion, luminescence. inhibition, % at 5 µM. hit rate 20% among 96,000. AID 777;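 active means blocking of liver enzyme CYP2C9 beyond about 50% at 5 µM, limit read from the data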
CYP2C19 activ – increases human CYP2C19 enzyme activity; P33261; recombinant CYP2C19, luciferin-H EGE luminescence; hits give high values; 0 = fully inhibited enzyme, 1 = untreated enzyme; activation factor at 5 µM; 96,000 tested, under 10 active;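 active means activation factor of at least 2 at 5 µM in the primary screen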;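 further: 0 = wells with 2.5 mM tranylcypromine and 1 = vehicle-only wells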
CYP2C19 inh – human CYP2C19 inhibition | P33261 | CYP2C19 Supersomes, luciferin-H EGE luminescence, 30 min | inhibition, % at 5 µM | hit rate 21% among 96,000;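 active means CYP2C19 inhibition above a set limit at 5 µM in the primary screen, cut at about 50% in these data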;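 further: plate controls were negative control wells for no effect and 2.5 mM tranylcypromine positive control for full effect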
* marks the source's active call; other numbers are inactive results; · = no result given.

SMILES	CYP2C9 act	Cav32 inh	CYP2C9 inh	CYP2C19 activ	CYP2C19 inh
CCOC(=O)C1CCCN(C(=O)CCCn2nc(C)n3c(cc4sccc43)c2=O)C1 (stereo not given)	0.5	0.618	46.1	0.7	31.5
CC1=NN(C(=O)c2ccc(Br)cc2)C(O)(C(F)(F)OC(F)(F)F)C1 (stereo not given)	0.8	·	24.0	0.5	53.2*
O=C(Nc1ccccc1Oc1ccccc1)c1ccc(Br)o1	0.9	-1.25	6.7	0.8	20.6
O=C(Cn1c(C(F)(F)F)nc2ccccc21)c1ccccc1	0.6	0.131	39.3	0.5	53.1*
CC1CCN(S(=O)(=O)c2cc(Cl)ccc2Br)CC1	3.1*	-1.42	-212.9	0	98.2*
CSCCC(NC(=O)c1ccco1)C(=O)OCC(=O)Nc1sccc1C#N (stereo not given)	0.2	·	78.1*	0.4	55.3*
O=C(Cc1ccc2c(c1)OCCO2)c1c(O)cc(O)cc1O	0	-1.48	95.9*	0.1	93.7*
O=C(Nc1ccc2c(c1)OCCO2)C1CCN(C(=O)c2ccccc2)CC1	·	0.728	·	0.9	9.0
CCOc1cc(C2NC(=O)NC(O)(C(F)(F)F)C2C(=O)c2ccc(OC)cc2)ccc1O (stereo not given)	0.9	-0.664	8.2	0.9	11.3
Cc1[nH]n(-c2ccc([N+](=O)[O-])cc2)c(=O)c1C=NCCN1CCN(C(=O)c2ccccc2)CC1	0.3	0.136	65.2*	0.4	59.2*
CCN(CC)S(=O)(=O)c1cccc(-c2nnc(SCC(=O)NC3CCCCCCC3)n2N)c1	0.2	-2.22	78.6*	0.5	52.2*
Cc1cccn2c(=O)c3cc(C#N)c(=NC(=O)c4ccncc4)n(CCCOC(C)C)c3nc12	0.1	-0.772	87.2*	0.1	93.7*
CCCn1c2c(c(O)c(C(=O)NC)c1=O)CCCC2	·	0.116	·	·	·
O=C(c1ccccc1)c1cc(-c2ccccc2)on1	1.1	-0.102	-12.9	0.5	51.2*
CCn1c(SCC(=O)Nc2ccccc2C(=O)OC)nnc1-c1ccoc1C	0.8	1.36	19.6	0.1	94.5*
COCn1c(-c2ccc(OC)c(OC)c2)nc2ccccc21	0.9	-0.125	5.0	0.8	18.3
O=C(O)Cn1ccnc1	0.9	1.01	8.7	0.8	16.6
Cc1ccc(C(c2nnnn2CS(=O)(=O)c2ccc(C)cc2)N2CCN(c3ncccn3)CC2)cc1 (stereo not given)	·	-2.1	·	·	·
c1nc(NCCN2CCOCC2)c2c3c(sc2n1)CCCCC3	0.6	1.42	44.0	0.5	47.3
Cc1ccccc1Cn1c(Cc2ccccc2)nc2ccccc21	0.8	-5.55*	24.7	0.6	37.4
CC1(C)C(=O)OC(c2c(F)c(F)c(F)c(F)c2F)C2(CCCCC2)C1=O (stereo not given)	1	·	-0.4	0.9	7.1
CCOC(=O)c1ccc(NC(=O)c2c(N)n(C)c(=O)n(C)c2=O)cc1	·	0.25	·	·	·
N#Cc1ccc2ccn(CC(=O)NC3CCCCCC3)c2c1	0.7	-1.52	27.4	0.4	58.1*
CC(C)(C)c1nn(-c2ccccc2)c2[nH]c(=O)c(CNCc3ccc4c(c3)OCO4)cc12	1.3	-0.19	-30.3	0.9	13.1
Cc1ccc(-c2nc3cc(C)ccc3o2)cc1	0.8	0.513	21.4	0.4	58.9*
SMILES	CYP2C9 act	Cav32 inh	CYP2C9 inh	CYP2C19 activ	CYP2C19 inh
Cc1ccc(C(=O)N(c2ccccn2)C(C)c2ccco2)cc1C (stereo not given)	0.8	0.774	22.1	0.6	41.1
Clc1ccc(/C=C/c2nc3ccccc3[nH]2)c(Cl)c1	0.9	-3.29	14.4	0.7	31.7
COc1cccc(CN2CCN(c3ncccn3)CC2)c1	0.9	0.332	10.2	0.4	56.3*
O=C(NCCCc1ccccc1)c1ccc(Br)o1	0.5	-0.111	50.8*	0	95.5*
CS(=O)(=O)N1CCCC(C(=O)NCCCN2CCc3ccccc3C2)C1 (stereo not given)	1.2	0.79	-15.4	0.9	12.6
Cc1ccc(C)n1-c1ccc(C(=O)NCC2CCCO2)cc1 (stereo not given)	0.8	-0.106	18.0	0.4	57.9*
CN1C(=O)NC(NC(=O)c2ccco2)(C(F)(F)F)C1=O (stereo not given)	1	-0.231	-0.1	1	-1.9
CCN(CC)CCn1c(NCc2nc3ccccc3n2Cc2ccccc2)nc2ccccc21	0.1	-4.24*	85.7*	0.8	19.2
COCCN(CC(=O)NCc1ccc2c(c1)OCO2)C(=O)CCC(=O)Nc1nccs1	·	-0.811	·	·	·
COc1ccc(CNC(=O)C(=O)NCC2OCCN2S(=O)(=O)c2cccs2)cc1 (stereo not given)	·	-4.87*	·	·	·

High-throughput results: PubChem BioAssay, several laboratories
